Values joined by “and” are separate entries in the source; they are usually repeats but may differ in a detail not shown here. Equal entries are not always repeated. Compounds without any hit were thinned out: in the full panel of roughly 83,000, 20% have a hit.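 Step 1: grow cells in 96-well plates. Step 2: add test compound at a single concentration. Step 3: incubate 48 h. Step 4: record percent growth.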 Active and inactive are the calls of the source. The calls were made as follows: active = growth percent below 10; inactive = the rest.

Some test systems named below: NCI-H23 lung; NCI-H226 lung; NCI-H322M lung; HOP-62 NSCLC; NCI-H460 lung; HOP-92 NSCLC; NCI-H522 lung; A549/ATCC NSCLC; 786-0 renal; COLO 205 colon.
What all share (experiment): NCI-60 one-dose screen, 48 h (100 = growth as untreated, 0 = no growth, -100 = all killed)
Holding throughout (details): 10 µM unless noted

In the case of `Cc1ccc(C(=Nc2ccccc2)N=P(c2ccccc2)(c2ccccc2)c2ccccc2)cc1`, the growth with NCI-H23 lung is -24.5% (active); in the assay on NCI-H226 lung, -46.2% (active); with NCI-H322M lung it was -29.4% (active); in the assay on HOP-62 NSCLC it was -90.2% (active); in the assay on NCI-H460 lung it was -75.2% (active); with HOP-92 NSCLC, -43.1% (active). Also, the growth was -55.8% (active) in the assay with NCI-H522 lung, 6.89% (active) in the assay on A549/ATCC NSCLC, -55% (active) with 786-0 renal and -87.8% (active) in the assay on COLO 205 colon.
Turning to `COc1cc(/C=C(/C)C[N+](=O)[O-])ccc1O`, the growth with NCI-H23 lung is 98.3% (inactive); in the assay on NCI-H226 lung, 104% (inactive); in the assay with NCI-H322M lung, 92.5% (inactive); in the assay with HOP-62 NSCLC it was 103% (inactive); in the assay on NCI-H460 lung it was 106% (inactive); in the assay on HOP-92 NSCLC, 98.4% (inactive). Further, the growth is 72% (inactive) with NCI-H522 lung, 85.9% (inactive) in the assay with A549/ATCC NSCLC, 99.5% (inactive) with 786-0 renal and 86.8% (inactive) in the assay with COLO 205 colon.
With `CN1c2ccccc2C(C)(C)C12C=Cc1cc(O)ccc1O2` (stereo not given), the growth in the assay on NCI-H23 lung was 52.3% (inactive); in the assay with NCI-H226 lung it was 89% (inactive); in the assay on NCI-H322M lung, 109% (inactive); in the assay on HOP-62 NSCLC it was 82.8% (inactive); in the assay with NCI-H460 lung it was 67.9% (inactive); with HOP-92 NSCLC, -6.47% (active). The growth in the assay with NCI-H522 lung is -15.6% (active); in the assay on A549/ATCC NSCLC, 75.2% (inactive); with 786-0 renal, 87.1% (inactive); in the assay with COLO 205 colon, 78.2% (inactive).
As to `Cc1cc(C(C)(CC(C)C)c2ccc(O)c(C)c2)ccc1O`, the growth with NCI-H23 lung is 108% (inactive); in the assay on NCI-H226 lung, 93% (inactive); with NCI-H322M lung, 94.6% (inactive); in the assay on HOP-62 NSCLC it was 104% (inactive); with NCI-H460 lung, 104% (inactive); in the assay with HOP-92 NSCLC it was 88.3% (inactive). Moreover, the growth is 92.6% (inactive) in the assay with NCI-H522 lung, 81.5% (inactive) in the assay with A549/ATCC NSCLC, 102% (inactive) in the assay with 786-0 renal and 125% (inactive) with COLO 205 colon.
As to `CCC1OC(OC)C=CC1=O` (stereo not given), the growth with NCI-H23 lung is 106% (inactive); with NCI-H226 lung it was 103% (inactive); in the assay with NCI-H322M lung, 108% (inactive); in the assay on HOP-62 NSCLC, 98.2% (inactive); in the assay on NCI-H460 lung it was 108% (inactive); in the assay with HOP-92 NSCLC, 90.1% (inactive). For the same compound, the growth in the assay with NCI-H522 lung is 95.5% (inactive); in the assay with A549/ATCC NSCLC, 102% (inactive); in the assay on 786-0 renal it was 99.9% (inactive); in the assay with COLO 205 colon, 103% (inactive).
Turning to `Cc1ccc2nc(C[n+]3ccc4ccccc4c3)ccc2c1`, the growth in the assay with NCI-H23 lung is 42% (inactive); in the assay with NCI-H226 lung, 68.9% (inactive); with NCI-H322M lung it was 97.6% (inactive); in the assay with HOP-62 NSCLC it was 69.9% (inactive); with NCI-H460 lung, 55% (inactive); in the assay with HOP-92 NSCLC, 28% (inactive). Also, the growth was 47.1% (inactive) in the assay with NCI-H522 lung, 51.7% (inactive) in the assay on A549/ATCC NSCLC, 92.2% (inactive) in the assay with 786-0 renal and 27.3% (inactive) in the assay on COLO 205 colon.
With `S=C(NCCNC(=S)[S][Sn]([c]1ccccc1)([c]1ccccc1)[c]1ccccc1)[S][Sn]([c]1ccccc1)([c]1ccccc1)[c]1ccccc1`, the growth with NCI-H23 lung is -68.6% (active); in the assay on NCI-H226 lung, -95.4% (active); in the assay with NCI-H322M lung, -99.4% (active); with HOP-62 NSCLC, -100% (active); in the assay with NCI-H460 lung, -86.8% (active); in the assay with HOP-92 NSCLC, -87.3% (active). Moreover, the growth in the assay on NCI-H522 lung was -93.2% (active); with A549/ATCC NSCLC it was -98.8% (active); with 786-0 renal, -94% (active); in the assay with COLO 205 colon, -91.3% (active).
In the case of `Cc1ccc2nc(-[n+]3cc4ccccc4cc3C)ccc2c1`, the growth in the assay on NCI-H23 lung was 19.1% (inactive); in the assay with NCI-H226 lung, 53.7% (inactive); in the assay on NCI-H322M lung, 85.2% (inactive); in the assay with HOP-62 NSCLC it was 37.1% (inactive); with NCI-H460 lung, 29.5% (inactive); with HOP-92 NSCLC, 5.49% (active). The growth is 26.2% (inactive) in the assay on NCI-H522 lung, 43.1% (inactive) in the assay with A549/ATCC NSCLC, 81.2% (inactive) in the assay on 786-0 renal and -11.8% (active) in the assay on COLO 205 colon.
As to `S=C(N/N=C/c1ccccn1)Nc1ccccn1`, the growth in the assay with NCI-H23 lung was 23.8% (inactive); in the assay on NCI-H226 lung, 12.1% (inactive); with NCI-H322M lung it was 22.4% (inactive); with HOP-62 NSCLC, 13.7% (inactive); with NCI-H460 lung, 2.59% (active); with HOP-92 NSCLC it was -2.58% (active). Moreover, the growth in the assay on NCI-H522 lung was -39.9% (active); with A549/ATCC NSCLC, 20.7% (inactive); in the assay on 786-0 renal, 2.42% (active); in the assay on COLO 205 colon, 9.1% (active).
In the case of `NC(=S)N/N=C\c1nccc2c(C(F)(F)C(F)(F)C(F)(F)F)cccc12`, the growth in the assay with NCI-H23 lung was 9.5% (active); with NCI-H226 lung it was -27.3% (active); in the assay on NCI-H322M lung, -1.69% (active); in the assay on HOP-62 NSCLC, -7.59% (active); in the assay with NCI-H460 lung, -25.9% (active); with HOP-92 NSCLC it was -2.33% (active). In addition, the growth in the assay with NCI-H522 lung was -20.7% (active); with A549/ATCC NSCLC, -20.8% (active); with 786-0 renal, -48.3% (active); in the assay with COLO 205 colon, 16.5% (inactive).
Turning to `C=CCOc1ccc(N=NC(C#N)C#N)cc1`, the growth in the assay on NCI-H23 lung was 75.7% (inactive); with NCI-H226 lung it was 84.5% (inactive); in the assay on NCI-H322M lung, 93% (inactive); in the assay with HOP-62 NSCLC it was 52.3% (inactive); in the assay with NCI-H460 lung it was 104% (inactive); with HOP-92 NSCLC it was -13.1% (active). The growth was -12.9% (active) with NCI-H522 lung, 86.3% (inactive) with A549/ATCC NSCLC, 78.8% (inactive) with 786-0 renal and 22.1% (inactive) in the assay on COLO 205 colon.
With `C1=C(c2ccccc2)C(c2ccc(OCCN3CCCCC3)cc2)Oc2ccccc21` (stereo not given), the growth in the assay with NCI-H23 lung is 58.4% (inactive); with NCI-H226 lung, 74.4% (inactive); with NCI-H322M lung, 77.4% (inactive); with HOP-62 NSCLC, 60.5% (inactive); in the assay with NCI-H460 lung, -20.2% (active); in the assay with HOP-92 NSCLC, 59.3% (inactive). Further, the growth is 24.7% (inactive) with NCI-H522 lung, 59.2% (inactive) in the assay on A549/ATCC NSCLC, 55.6% (inactive) in the assay with 786-0 renal and -55.1% (active) in the assay on COLO 205 colon.
With `CCCCCCCCCCCCCCCCN(CC)CC`, the growth in the assay on NCI-H23 lung is -93.1% (active); in the assay on NCI-H226 lung, -65.9% (active); in the assay with NCI-H322M lung, 14.5% (inactive); with HOP-62 NSCLC it was -54.4% (active); in the assay on NCI-H460 lung, 1.87% (active); in the assay with HOP-92 NSCLC, -67.9% (active). Further, the growth with NCI-H522 lung was -82.4% (active); in the assay with A549/ATCC NSCLC it was -69.5% (active); in the assay with 786-0 renal, -86.1% (active); with COLO 205 colon, -62.5% (active).
On to `O=C(Oc1cccc2cccnc12)c1ccccc1`, for which the growth with NCI-H23 lung was 94.3% (inactive) and 103% (inactive); in the assay with NCI-H226 lung it was 110% (inactive) and 102% (inactive); in the assay with NCI-H322M lung, 107% (inactive) and 117% (inactive); in the assay with HOP-62 NSCLC, 98.8% (inactive) and 106% (inactive); in the assay with NCI-H460 lung it was 87.1% (inactive) and 109% (inactive); with HOP-92 NSCLC it was 91% (inactive) and 110% (inactive). Further, the growth with NCI-H522 lung is -4.17% (active) and 98.3% (inactive); in the assay on A549/ATCC NSCLC it was 100% (inactive) and 103% (inactive); in the assay on 786-0 renal, 100% (inactive) and 107% (inactive); in the assay with COLO 205 colon, 84.8% (inactive) and 106% (inactive).

Values taken from PubChem BioAssay (NCI).
